# Sampled rows, rich in hits. Any-hit rate of the full collection: about 7.9%.
# HT1080-NT tox: kills 2HG-producing HT-1080-NT fibrosarcoma cells. AID 686970. actives 1.6% (n = 360,000). HT-1080-NT fibrosarcoma viability, CellTiter-Glo ATP luminescence, 48 h. Potency, µM (doses to about 46.1 µM), for the others: at the highest dose activity, negative = less viability, usual class: cytotoxic;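 further: NT is the 2HG producing partner of a matched IDH1 knockdown line; 0% = DMSO-treated cells and -100% = media-only wells without cells; nearly all actives have a fitted effect of over 55% in size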
#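 Viability of the 2HG-overproducing fibrosarcoma line after 48 hours of compound exposure at 37 degrees C was determined by luminescence with CellTiter-Glo, and concentration-effect curves were then fitted and categorized.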
# MCF10A rereplic: inducers of DNA re-replication in MCF 10A breast cells | Potency, µM (titrated, usually from 46.1 µM), for the others: at the top dose activity, positive = re-replication, most hits filed as activators | actives 2.9% (n = 350,000) | AID 624296 | MCF 10A DNA re-replication, Hoechst nuclear intensity, 48 h; further: % of control where 0% means no effect; nearly all actives have a fitted effect of over 50% in size
# SW480 rerep: DNA re-replication induction in SW480 cells. SW480 DNA re-replication, Hoechst DNA content imaging, 48 h. Potency, µM (series often up to 46.1 µM), for the others: top-dose re-replication activation, actives largely listed as activators. actives 1.8% (n = 340,000); further: % of control where 0% means no effect; nearly all actives have a fitted effect of over 55% in size
#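 Quantitative HTS format with DMSO vehicle controls; 48 hr drug incubation at 37 C, then 40 min Hoechst staining and scanning imager measurement at 405 nm excitation.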
# KB-V1 cytotox: kills drug-selected multidrug resistant KB-V1 cells | KB-V1 MDR cells viability, CellTiter-Glo, 72 h | Potency, µM (top dose mostly 46.1 µM), usual class: cytotoxic | actives 3.4% (n = 400,000); further: on the % scale 0 is the no-effect control and ±100 the full control effect; nearly all actives have a fitted effect of over 60% in size
#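 Cells of the MDR subline KB-V1 are plated, dosed with compound at multiple concentrations, and incubated 72 h at 37 degrees C; CellTiter-Glo is then added and luminescence read after 10 min.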
# HT1080 IDH1KD tx: toxicity to HT-1080 IDH1 knockdown cells (counter line); HT-1080 IDH1 knockdown viability, ATP luminescence, 48 h; Potency, µM (top dose mostly 46.1 µM), for inactives: at the highest dose activity, negative = toxicity, hits mostly cytotoxic; actives 2% (n = 360,000); AID 686971;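 further: 0% = DMSO wells and -100% = cell-free medium wells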
#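 After a 2 h attachment period, IDH1KD HT-1080 cells took pin-transferred compound for 48 h at 37 °C; ATP-based luminescence after 10 min room-temperature reagent incubation reported viability.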
# KB-3-1 cytotox: KB-3-1 parental cell cytotoxicity; KB-3-1 viability, CellTiter-Glo ATP luminescence, 72 h; Potency, µM (highest dose often 46.1 µM), actives largely listed as cytotoxic; actives 1.4% (n = 400,000); AID 1347075; further: on the % scale 0 is the no-effect control and ±100 the full control effect; nearly all actives have a fitted effect of over 60% in size
#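 Viability of parental KB-3-1 cells, measured by CellTiter-Glo luminescence, followed a 72 h incubation at 37 °C with pinned compounds in phenol-red-free DMEM containing 10% FBS.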
# * = called active by the depositor; i = inactive; ? = inconclusive; / = not tested or not shown. The call rests on the fitted dose curve; in most records, active means well fitted curve in the direction sought with a large enough effect; inconclusive means small, poorly fitted or top-dose-only effect, or another doubt; inactive means no such curve, though single readings can be large; an effect the other way counts as inactive or inconclusive. Potency means the concentration at half of the fitted maximal effect.
SMILES,HT1080-NT tox,MCF10A rereplic,SW480 rerep,KB-V1 cytotox,HT1080 IDH1KD tx,KB-3-1 cytotox
Cc1nn(Cc2ccc(C(=O)Nc3nccs3)cc2)c(C)c1Cl,2%,5.8µM*,-4%,21µM*,-3%,16µM*
COC(/C=C/Nc1ccc(OC)cc1)=C(C#N)C#N,-12%,-8%,0%,i,-1%,i
Cc1ccc(N(CC2CO2)S(=O)(=O)c2ccc(C)cc2)cc1 (centres undefined),-4%,-26%,-4%,i,-19%,i
N=c1c2c(-c3ccccc3)c(-c3ccccc3)n(Cc3ccco3)c2ncn1Cc1ccco1,16µM*,?,2%,?,21µM*,16µM*
CC(C)CC(c1nnnn1CC1CCCO1)N1CCN(C2CCCC2)CC1 (centres undefined),8%,1%,-1%,i,11%,i
Cc1nc(Nc2ccccc2O)c2oc3ccccc3c2n1,4%,0%,0%,i,0%,i
CC(=O)c1c(C)oc2ccc(NS(=O)(=O)c3ccc(F)cc3C)cc12,-6%,7%,-4%,10µM*,3%,i
Cc1ccc(-n2cccc2C(=S)N=P(N(C)C)(N(C)C)N(C)C)cc1,?,?,?,3.3µM*,8.2µM*,8.2µM*
Cc1ccccc1C(=O)NCC(=O)OC1CCCCC1=O (centres undefined),-3%,9%,0%,i,-3%,i
CCOC(=O)N1CCN(Cc2nc(-c3ccccc3)no2)CC1,-2%,5%,-6%,i,0%,i
COCCNc1nnc(SCC(=O)Nc2cc(-c3ccccc3)nn2-c2ccccc2)s1,-9%,1%,-3%,16µM*,6%,i
CC(C)(O)C#Cc1ccc([C@@H]2C[C@H]3CN(c4ccccc4)C(=O)[C@]34CCCN24)s1,-23%,?,8.2µM*,i,?,?
CC12CCC(C)(c3nc4ccccc4nc31)C2(C)C,0%,4%,-5%,i,7%,i
CC1(C)CC(=O)C=C(NCc2cccc(C(F)(F)F)c2)C1,-1%,-5%,9.2µM*,?,0%,i
C/C(=N\Nc1nc(N2CCCCC2)nc(N2CCOCC2)n1)c1ccccc1O,?,?,12µM*,16µM*,18µM*,?
Cc1c(NC(=O)c2ccco2)c(=O)n(-c2ccccc2)n1C,-3%,0%,26%,i,0%,i
Nc1cccc(-c2nc3cc(S(=O)(=O)c4ccc5oc(-c6cccc(N)c6)nc5c4)ccc3o2)c1,?,?,6.5µM*,?,?,?
COC(=O)c1ccc(NC(=S)NC2CCCCC2C)cc1 (centres undefined),?,44%,?,?,?,?
CCOC(=O)c1c(CSc2ccccc2)oc2ccc(O)cc12,-19%,18µM*,0%,i,-15%,i
Cc1cc(C)c(S(=O)(=O)Nc2cccc3nsnc23)c(C)c1,-1%,?,1%,15µM*,0%,18µM*
Cc1[nH]c(=O)c(C#N)c(C)c1[N+](=O)[O-],-1%,-10%,-21%,i,1%,i
COc1ccccc1NS(=O)(=O)c1cc(NC(=O)c2ccco2)ccc1N1CCOCC1,-1%,-9%,10%,?,-13%,i
CN(c1ccccc1)c1nc(-n2ccnc2)nc(-n2ccnc2)n1,?,-1%,0%,?,-22%,i
Cc1csc(=O)n1CC(=O)OCC(=O)Nc1ccc(F)c(F)c1,-1%,16%,-62%,i,1%,i
O=C(O)c1ccc(Nc2nc3ccccc3nc2NS(=O)(=O)c2ccc(F)cc2)cc1,-11%,23µM*,-15%,i,-5%,i
SMILES,HT1080-NT tox,MCF10A rereplic,SW480 rerep,KB-V1 cytotox,HT1080 IDH1KD tx,KB-3-1 cytotox
Cc1cccc(C(C)C)c1NC(=O)C1CN(S(=O)(=O)c2ccccc2)CCN1S(=O)(=O)c1ccccc1 (centres undefined),7%,-71%,-74%,4.1µM*,2%,i
COc1cccc(NC(=O)CSc2nc3ccccc3c(=O)n2CCCC(=O)N2CCCC2)c1,-12%,?,7%,2.6µM*,-11%,i
Cc1ccc(S(=O)(=O)Nc2ccc3c(c2)nc2n3CCN(Cc3ccccc3)C2)cc1,-14%,-1%,1%,16µM*,-22%,i
CCCN(CCC)S(=O)(=O)c1ccc(C(=O)OCCN2C(=O)c3cccc4c(N5CCOCC5)ccc(c34)C2=O)cc1,11%,-14%,-383%,15µM*,20%,i
Clc1ccc(-c2nnc(-c3ccccc3Cl)o2)cc1,14%,9%,0%,i,6%,i
CCC(CO)NCC#Cc1ccccc1 (centres undefined),9%,5%,5%,i,11%,i
CCc1oc2ccccc2c1C(=O)CCN1CCCCC1,-6%,9.2µM*,11%,i,-9%,i
Cc1cccc(N2CCN(C(=O)CC(NC(=O)c3ccccc3Cl)c3ccccc3)CC2)c1C (centres undefined),-17%,?,?,i,-16%,i
CCOC(=O)C1=C[C@@]2(CC)CCCN3CCc4c(n1c1ccccc41)[C@H]32,/,4%,-4%,/,/,/
Nc1nonc1C(=O)N/N=C/c1cc(Br)ccc1O,?,-16%,-6%,i,2.1µM*,i
CN(CC(=O)Nc1ccc(Cl)c(C(F)(F)F)c1)C(=O)Cc1n[nH]c(=O)c2ccccc12,-2%,14%,4%,i,-18%,?

# Screening results as filed in PubChem.
